About 2,000 (36%) of roughly 5,500 compounds were called active. Inconclusive results (about 18%) are left out. Rule as the data show it: active = normalized growth mostly below about 0.91 (no sharp cut-off); inconclusive = no clear call, values can overlap the other calls; inactive = mostly above about 0.92. Some of the results follow.
Assay: chemical genetic growth profiling, strain panel (AID 1159580);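 also: tested at 20 µM; growth read once vehicle control cultures reached saturation at 30 °C; 1 = growth at the plate median or of vehicle wells; lower values mean less growth of the strain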
Details: S. cerevisiae deletion strains, growth OD
[1] = locus YHR030C, strain SLT2, active compounds read low
[2] = locus YHR079C, strain IRE1, active compounds read low
[3] = locus YJL095W, strain BCK1, active compounds read low
[4] = locus YJR066W, strain TOR1, active compounds read low
[5] = locus YLR113W, strain HOG1, active compounds read low
[6] = locus YNL183C, strain NPR1, active compounds read low
[7] = locus YOR231W, strain MKK1, active compounds read low
[8] = locus YPL256C, strain CLN2, active compounds read low

Measured: normalized growth

C[N+]1(C)CCc2cc3c(cc2[C@H]1C1OC(=O)c2c1ccc1c2OCO1)OCO3 (some centres undefined)
inactive: locus YAL021C, strain ccr4, active compounds read low 0.981 | locus YAL026C, strain drs2, active compounds read low 0.987 | locus YAL030W, strain snc1, active compounds read low 0.999 | locus YBL061C, strain skt5, active compounds read low 1 | locus YBR009C, strain hhf1, active compounds read low 0.992 | locus YBR023C, strain chs3, active compounds read low 1.01 | locus YBR171W, strain sec66, active compounds read low 1 | locus YBR231C, strain swc5, active compounds read low 1.01 | locus YBR279W, strain paf1, active compounds read low 0.997 | locus YCL011C, strain gbp2, active compounds read low 0.999 | locus YCL016C, strain dcc1, active compounds read low 0.991 | locus YCL061C, strain MRC1, active compounds read low 0.994 | locus YCL069W, strain vba3, active compounds read low 0.999 | locus YCR088W, strain abp1, active compounds read low 0.997 | locus YDL005C, strain med2, active compounds read low 1 | locus YDL040C, strain nat1, active compounds read low 0.996 | locus YDR001C, strain nth1, active compounds read low 0.983 | locus YDR069C, strain doa4, active compounds read low 1.02 | locus YDR137W, strain rgp1, active compounds read low 0.996 | locus YDR159W, strain sac3, active compounds read low 1.07 | locus YDR195W, strain ref2 0.989 | locus YDR297W, strain sur2, active compounds read low 1.01 | locus YDR334W, strain swr1, active compounds read low 0.986 | locus YDR335W, strain msn5, active compounds read low 0.996 | locus YDR392W, strain spt3, active compounds read low 0.982 | locus YEL003W, strain gim4, active compounds read low 1 | locus YEL037C, strain rad23, active compounds read low 0.99 | locus YEL061C, strain CIN8 (second series), active compounds read low 0.99 | locus YER015W, strain faa2, active compounds read low 0.992 | locus YER016W, strain bim1, active compounds read low 1 | locus YER111C, strain swi4, active compounds read low 1.01 | locus YER155C, strain BEM2 (second series), active compounds read low 1 | locus YFR010W, strain ubp6, active compounds read low 0.989 | locus YGL167C, strain pmr1, active compounds read low 0.998 | locus YGL173C, strain kem1, active compounds read low 1.01 | locus YGL227W, strain vid30, active compounds read low 1 | locus YGL240W, strain doc1, active compounds read low 1.01 | locus YGL253W, strain hxk2, active compounds read low 0.995 | locus YHR013C, strain ard1, active compounds read low 0.957 | locus YHR027C, strain rpn1, active compounds read low 0.992 | [1] 1.06 | [2] 1.06 | locus YHR142W, strain chs7, active compounds read low 0.981 | locus YJL092W, strain hpr5, active compounds read low 0.995 | locus YJL095W, strain BCK1 (second series), active compounds read low 0.994 | [3] 1.06 | locus YJL115W, strain asf1, active compounds read low 0.978 | locus YJL129C, strain trk1, active compounds read low 1 | locus YJL154C, strain vps35, active compounds read low 0.991 | locus YJL164C, strain tpk1, active compounds read low 0.98 | locus YJL166W, strain qcr8, active compounds read low 1 | locus YJL187C, strain SWE1, active compounds read low 1.02 | [4] 0.973 | locus YKL160W, strain elf1, active compounds read low 0.989 | locus YKR026C, strain gcn3, active compounds read low 0.991 | locus YKR091W, strain srl3, active compounds read low 0.988 | locus YLL001W, strain dnm1, active compounds read low 0.97 | locus YLL026W, active compounds read low 1 | locus YLL041C, strain sdh2, active compounds read low 0.993 | locus YLR027C, strain aat2, active compounds read low 1.01 | [5] 1.03 | locus YLR221C, strain rsa3, active compounds read low 1.03 | locus YLR258W, strain gsy2, active compounds read low 1.01 | locus YLR262C, strain YPT6 (second series), active compounds read low 0.995 | locus YLR320W, strain mms22, active compounds read low 1.03 | locus YLR342W, strain FKS1, active compounds read low 0.996 | locus YLR357W, strain rsc2, active compounds read low 0.956 | locus YLR370C, strain arc18, active compounds read low 1.01 | locus YLR384C, strain iki3, active compounds read low 0.999 | locus YML120C, strain ndi1, active compounds read low 0.991 | locus YMR058W, strain fet3, active compounds read low 0.986 | locus YMR125W, strain sto1, active compounds read low 0.97 | locus YMR129W, active compounds read low 1 | locus YMR205C, strain PFK2, active compounds read low 0.971 | locus YMR231W, strain pep5, active compounds read low 0.983 | locus YNL071W, strain lat1, active compounds read low 0.997 | [6] 0.974 | locus YNL209W, strain ssb2, active compounds read low 1 | locus YNL248C, strain rpa49, active compounds read low 0.959 | locus YNL322C, strain KRE1 (second series), active compounds read low 1 | locus YNR049C, strain mso1, active compounds read low 1.01 | locus YOR001W, strain rrp6, active compounds read low 1.01 | locus YOR070C, strain gyp1, active compounds read low 1.02 | locus YOR080W, strain dia2, active compounds read low 1.01 | locus YOR083W, strain WHI5, active compounds read low 0.997 | locus YOR106W, strain vam3, active compounds read low 0.963 | [7] 1.03 | locus YOR265W, strain rbl2, active compounds read low 1.01 | locus YOR270C, strain vph1, active compounds read low 0.967 | locus YOR290C, strain snf2, active compounds read low 0.95 | locus YPL051W, strain arl3, active compounds read low 1.04 | locus YPL078C, strain atp4, active compounds read low 0.965 | locus YPL106C, strain sse1, active compounds read low 0.999 | locus YPL240C, strain hsp82, active compounds read low 1.01 | [8] 1.03

CC(C)N=c1cc2n(-c3ccc(Cl)cc3)c3ccccc3nc-2cc1Nc1ccc(Cl)cc1
inactive: [1] 0.929 | [4] 0.948 | [6] 0.9
active: [2] 0.812 | [3] 0.869 | [5] 0.807 | [7] 0.831 | [8] 0.818

CCCCCc1ccc(S(=O)(=O)Nc2ncc(C)cc2Br)cc1
inactive: locus YAR019C, strain CDC15, active compounds read low 0.955 | locus YBL105C, strain PKC1, active compounds read low 0.953 | locus YBR135W, strain CKS1, active compounds read low 0.942 | locus YBR136W, strain MEC1, active compounds read low 0.952 | locus YBR160W, strain CDC28, active compounds read low 0.947 | locus YDL017W, strain CDC7, active compounds read low 0.953 | locus YDL028C, strain MPS1, active compounds read low 0.953 | locus YDL101C, strain DUN1, active compounds read low 0.962 | locus YDL108W, strain KIN28, active compounds read low 0.951 | locus YDL132W, strain cdc53, active compounds read low 0.962 | locus YDL214C, strain PRR2, active compounds read low 0.832 | locus YDR052C, strain DBF4, active compounds read low 0.962 | locus YDR054C, strain cdc34, active compounds read low 0.945 | locus YDR226W, strain ADK1, active compounds read low 0.959 | locus YDR477W, strain SNF1, active compounds read low 0.873 | locus YER123W, strain YCK3, active compounds read low 0.835 | locus YER133W, strain GLC7, active compounds read low 0.884 | locus YFL009W, strain cdc4, active compounds read low 0.957 | locus YFL029C, strain CAK1, active compounds read low 0.949 | locus YFR003C, strain YPI1, active compounds read low 0.959 | locus YFR019W, strain FAB1, active compounds read low 0.939 | locus YFR028C, strain CDC14, active compounds read low 0.95 | locus YGR040W, strain KSS1, active compounds read low 0.865 | locus YGR052W, strain FMP48, active compounds read low 0.847 | locus YGR092W, strain DBF2, active compounds read low 0.769 | [2] 0.835 | locus YHR082C, strain KSP1, active compounds read low 0.857 | locus YHR205W, strain SCH9, active compounds read low 0.702 | locus YIL147C, strain SLN1, active compounds read low 0.96 | [3] 0.789 | locus YJL128C, strain PBS2, active compounds read low 0.852 | locus YJL157C, strain FAR1, active compounds read low 0.863 | locus YJR016C, strain ILV3, active compounds read low 0.96 | locus YJR066W, strain TOR1 (second series), active compounds read low 0.856 | [4] 0.906 | locus YKL067W, strain YNK1, active compounds read low 0.853 | locus YKL101W, strain HSL1, active compounds read low 0.78 | locus YKL193C, strain SDS22, active compounds read low 0.964 | locus YKL203C, strain TOR2, active compounds read low 0.936 | locus YLR133W, strain CKI1, active compounds read low 0.845 | locus YLR403W, strain SFP1, active compounds read low 0.779 | locus YML070W, strain DAK1, active compounds read low 0.78 | locus YMR001C, strain CDC5, active compounds read low 0.955 | locus YMR205C, strain PFK2 (second series), active compounds read low 0.836 | locus YMR277W, strain FCP1, active compounds read low 0.956 | locus YNL006W, strain LST8, active compounds read low 0.968 | locus YNL020C, strain ARK1, active compounds read low 0.796 | locus YNL161W, strain CBK1, active compounds read low 0.961 | [6] 0.806 | locus YNL207W, strain RIO2, active compounds read low 0.968 | locus YNL222W, strain SSU72, active compounds read low 0.951 | locus YNL307C, strain MCK1 (second series), active compounds read low 0.811 | locus YOL078W, strain AVO1, active compounds read low 0.95 | locus YOL136C, strain PFK27, active compounds read low 0.818 | locus YOR061W, strain CKA2, active compounds read low 0.815 | locus YOR119C, strain RIO1, active compounds read low 0.893 | [7] 0.783 | locus YOR329C, strain SCD5, active compounds read low 0.957 | locus YPL031C, strain PHO85, active compounds read low 0.882 | locus YPL153C, strain RAD53, active compounds read low 0.829 | locus YPL204W, strain HRR25, active compounds read low 0.843 | locus YPL209C, strain IPL1, active compounds read low 0.955 | locus YPR025C, strain CCL1, active compounds read low 0.955 | locus YPR106W, strain ISR1, active compounds read low 0.921 | locus YPR111W, strain DBF20, active compounds read low 0.903 | strain NNK1, active compounds read low 0.923 | strain TSCII, active compounds read low 0.955
active: [1] 0.568 | locus YKL048C, strain ELM1, active compounds read low 0.793 | [5] 0.674 | [8] 0.792

Reference: PubChem BioAssay AID1159580 (chemical genetic matrix, 2015)
